Results filed as inconclusive are left out. Entries that show only a call come without a potency. Unmarked numbers belong to inactive results. Active and inactive are the calls of the source. Calls come from the whole dose curve; as a rule, active = well fitted curve in the direction sought with a large enough effect; inconclusive = small, poorly fitted or top-dose-only effect, or another doubt; inactive = no such curve, though single readings can be large; an effect the other way counts as inactive or inconclusive.
What was measured:
[1] = target: Cellular tumor antigen p53 (Homo sapiens) (UniProt P04637); experiment: Primary qHTS for small molecule compounds that upregulate eGFP-tagged delta133p53alpha (in N-terminal) cells. (AID 2060322); conditions: NCI-H358 eGFP-delta133p53alpha fluorescence, 24 h; activation: active compounds read high; note: nearly all actives have a fitted effect of over 75% in size; note: potency is the fitted concentration of half-maximal effect; for activation: series mostly up to about 56 µM
Cellular tumor antigen p53 (Homo sapiens), sequence (P04637 whole entry, looked up): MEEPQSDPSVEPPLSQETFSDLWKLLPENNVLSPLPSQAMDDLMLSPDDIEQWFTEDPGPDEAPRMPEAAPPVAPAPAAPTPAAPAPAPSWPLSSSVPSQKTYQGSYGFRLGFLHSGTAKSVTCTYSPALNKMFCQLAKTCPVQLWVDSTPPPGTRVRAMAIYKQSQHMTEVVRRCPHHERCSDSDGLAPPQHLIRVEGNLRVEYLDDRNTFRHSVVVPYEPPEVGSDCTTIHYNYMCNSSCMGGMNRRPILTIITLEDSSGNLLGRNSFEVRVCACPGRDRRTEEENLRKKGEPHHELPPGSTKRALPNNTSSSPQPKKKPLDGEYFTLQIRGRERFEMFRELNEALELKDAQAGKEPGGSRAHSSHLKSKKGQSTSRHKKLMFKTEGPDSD
In short: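 NCI-H358 cells pre-induced 24 h with 10 ng/ml doxycycline to express N-terminal eGFP-delta133p53alpha, then dosed 24 h at 37C without doxycycline; fixed, Hoechst-stained, GFP intensity by laser scanning cytometry, normalized to DMSO (0%) and 57.5 uM 5-azacytidine (100%).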

[2] = target: Aldehyde dehydrogenase, mitochondrial (Homo sapiens) (UniProt P05091); experiment: qHTS for Inhibitors of the Aldehyde Dehydrogenase Family (ALDH2) Primary screen (AID 2061308); note: nearly all actives have a fitted effect of over 55% in size
[3] = target: Retinaldehyde dehydrogenase 3 (Homo sapiens) (UniProt P47895); experiment: qHTS for Inhibitors of the Aldehyde Dehydrogenase Family (ALDH1A3) Primary screen (AID 2061315)

Row | Structure (SMILES) | Potency [1] | Potency [2] | Potency [3] | activation [1] [%]
1 | CC1=CC2/C=C(\C)CCC(O)C(O)/C=C/C(=O)C23C(=O)NC(CC(C)C)C3C1C (configuration not stated) | 13.1 µM (active) | inactive | inactive | 
2 | CN1C(=O)N(c2ccc(C#N)c(C(F)(F)F)c2)C(=O)[C@]1(CO)c1ccccc1 |  | inactive | inactive | 17
3 | COc1ccsc1CNCC[C@@]1(c2ccccn2)CCOC2(CCCC2)C1 |  | inactive | inactive | -0.333
4 | CN1CCc2cc3c(cc2C1C1OC(=O)c2c1ccc1c2OCO1)OCO3 (configuration not stated) |  | inactive | inactive | -26
5 | COC1CC(OC2CCC3(C)C(=CCC4C3CCC3(C)C(C(C)OC5OC(COC6OC(CO)C(O)C(O)C6O)C(O)C(O)C5O)CCC43O)C2)OC(C)C1OC1OC(C)C(O)C(OC)C1O (configuration not stated) |  | inactive | inactive | 5.34
6 | C=C(C)[C@H]1O[C@H]2CC[C@@]3(C)[C@@](O)(CC[C@H]4[C@@H]5OC(C)(C)[C@H]6C[C@@H]7C(=C)Cc8c(Cl)cc9[nH]c(c5c9c8[C@@]76O)[C@@]43C)[C@]23O[C@@H]3[C@H]1O |  | inactive | inactive | -8.93
7 | CCOc1ccc(Oc2ccc(OCc3cc(F)ccc3F)cc2)c(N)c1 |  | inactive | inactive | 3.57
8 | C=CCN1CCC2(C)c3cc(O)ccc3C[C@H]1[C@H]2C |  | inactive | inactive | -5
9 | C[C@]12CC[C@H](O[C@@H]3O[C@H](CO)[C@@H](O)[C@H](O)[C@H]3O)CC1CC[C@@H]1C2CC[C@]2(C)[C@@H](C3=CC(=O)OC3)CC[C@]12O (some centres not stated) | 11.7 µM (active) | inactive | inactive | 
